Where “and” joins values, the source holds several entries; their conditions need not be identical. Equal values may be shown once. Results filed as inconclusive are left out. Calls of active or inactive are those of the source. Unless noted, how the calls were made is not given here.
Key:
[1] = qHTS assay for cell viability of the p53RE-bla HCT-116 cell line (AID 743292; active means well fitted cell-killing curve with a large enough effect; further: on the % scale 0 is the no-effect control and ±100 the full control effect; nearly all actives have a fitted effect of over 55% in size); conditions: p53RE-bla HCT-116 viability, ATP luminescence, 16 h; series mostly up to 95 µM
Procedure, shortened: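 Compound-exposed HCT-116 (p53RE-bla) cells, 4,000 per well, were kept 16 h at 37 C following a 5 h preincubation. Cell number was estimated from total ATP by CellTiter-Glo luminescence read after 30 min at room temperature.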

[2] = biological target: Nuclear receptor subfamily 1 group I member 2 (Rattus norvegicus) (UniProt Q9R1A7); test: qHTS assay for small molecule activators of the rat pregnane X receptor (rPXR) signaling pathway (AID 651751); conditions: rPXR reporter cells, luciferase (One-Glo), 24 h; further: 0% is about no effect
[3] = qHTS assay for small molecule activators of the human pregnane X receptor (PXR) signaling pathway (AID 720659); conditions: DPX-2 HepG2 CYP3A4-luciferase, 24 h; series mostly up to 92.3 µM; further: 0% is about no effect

Sequence of Nuclear receptor subfamily 1 group I member 2 (Rattus norvegicus) (Q9R1A7 whole entry, looked up): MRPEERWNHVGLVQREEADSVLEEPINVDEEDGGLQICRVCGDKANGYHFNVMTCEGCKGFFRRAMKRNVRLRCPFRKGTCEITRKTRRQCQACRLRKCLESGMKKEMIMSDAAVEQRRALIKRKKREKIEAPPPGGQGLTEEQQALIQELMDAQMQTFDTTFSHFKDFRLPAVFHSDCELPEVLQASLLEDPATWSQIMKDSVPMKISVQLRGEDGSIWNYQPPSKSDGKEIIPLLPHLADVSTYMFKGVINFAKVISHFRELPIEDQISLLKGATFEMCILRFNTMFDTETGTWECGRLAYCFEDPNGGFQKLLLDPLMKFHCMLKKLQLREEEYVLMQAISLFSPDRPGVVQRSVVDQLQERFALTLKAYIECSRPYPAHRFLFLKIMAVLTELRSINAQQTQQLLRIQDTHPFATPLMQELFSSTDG

CC(=O)OC(C)C
inactive: Potency [1] | max response [2] -1.92% | outcome [3]

CNc1ccc([N+](=O)[O-])cc1
inactive: Potency [1] | max response [2] 8.26% | outcome [3]

Cc1ccccc1Br
inactive: Potency [1] | max response [2] -1.24% | outcome [3]

O=C1OC(=O)c2c(Cl)c(Cl)c(Cl)c(Cl)c21
inactive: Potency [1] | max response [2] 0.139% and -2.42% | outcome [3]

O=C(O)c1ccccc1[N+](=O)[O-]
inactive: Potency [1] | max response [2] 0.256% | outcome [3]

Cc1nc2ccc(Cl)cc2[nH]1
inactive: Potency [1] | max response [2] -1.68% | outcome [3]

O=[N+]([O-])c1cccc(Cl)c1
inactive: Potency [1] | max response [2] 0.107% | outcome [3]

NC(=O)NC(N)=O
inactive: Potency [1] | max response [2] -0.329% | outcome [3]

Nc1ccccc1[N+](=O)[O-]
inactive: Potency [1] | max response [2] -0.731% | outcome [3]

O=C(O)c1ccccc1C(=O)O
inactive: Potency [1] | max response [2] -4.53% | outcome [3]

O=C(O)c1ccc(C(=O)O)cc1
inactive: Potency [1] | max response [2] -1.05% and -0.301% | outcome [3]

CCC1CO1 (centres undefined)
inactive: Potency [1] | max response [2] 4.08% | outcome [3]

CC(C)N(C)C
inactive: Potency [1] | max response [2] -2.95% | outcome [3]

O=C(Cl)c1cccc([N+](=O)[O-])c1
inactive: Potency [1] | max response [2] -6.23% | outcome [3]

O=[N+]([O-])c1ccc(NCCO)c(OCCO)c1
inactive: Potency [1] | max response [2] -2.89% | outcome [3]

CCCCC(=O)N(C)C
inactive: Potency [1] | max response [2] -1.49% | outcome [3]

CCCCCCC(=O)O
inactive: Potency [1] | max response [2] -2.97% | outcome [3]

OC(CCl)CCl
inactive: Potency [1] | max response [2] 0.333% | outcome [3]

CC(=O)Nc1ccc(N)cc1
inactive: Potency [1] | max response [2] 9.42% | outcome [3]

Cc1cccc(C(=O)O)c1
inactive: Potency [1] | max response [2] -5.92% | outcome [3]

Cc1ccccc1C(N)=O
inactive: Potency [1] | max response [2] -3.36% | outcome [3]

Cc1ccc(N(C)C)cc1
inactive: Potency [1] | max response [2] 1.14% | outcome [3]

O=P(O)(OCc1ccccc1)OCc1ccccc1
inactive: Potency [1] | max response [2] 3.16% | outcome [3]

CC(C)c1ccccc1
inactive: Potency [1] | max response [2] -5.7% | outcome [3]

c1ccc(Oc2ccccc2)cc1
inactive: Potency [1] | max response [2] -0.536% and 5.2% | outcome [3]

CC(C)N=C=NC(C)C
inactive: Potency [1] | max response [2] 1.41% | outcome [3]

O=Cc1ccc(CO)o1
inactive: Potency [1] | max response [2] 1.25% | outcome [3]

ClC/C=C/CCl
inactive: Potency [1] | max response [2] 5.09% | outcome [3]

O=[N+]([O-])c1ccc(CCO)cc1
inactive: Potency [1] | max response [2] 0.179% | outcome [3]

NCCCCCCN
inactive: Potency [1] | max response [2] 2.77% | outcome [3]

CC(=O)OCCC(C)C
inactive: Potency [1] | max response [2] 8.07% | outcome [3]

O=Cc1ccc(Cl)cc1
inactive: Potency [1] | max response [2] -2.77% | outcome [3]

CC(=O)Nc1ccccc1C
inactive: Potency [1] | max response [2] -0.909% | outcome [3]

O=[N+]([O-])c1ccc(Cl)cc1Cl
inactive: Potency [1] | max response [2] -0.131% | outcome [3]

C=CC(=O)OCCCC
inactive: Potency [1] | max response [2] 6.31% | outcome [3]

CC(C)(c1cc(Br)c(OCC(Br)CBr)c(Br)c1)c1cc(Br)c(OCC(Br)CBr)c(Br)c1 (centres undefined)
inactive: Potency [1] | max response [2] 6.37% | outcome [3]

CCC(O)C(C)(C)C (centres undefined)
inactive: Potency [1] | max response [2] 7.53% | outcome [3]

CCCCCCCCCCCCOCC1CO1 (centres undefined)
inactive: Potency [1] | max response [2] 1.3% | outcome [3]

COc1ccccc1[N+](=O)[O-]
inactive: Potency [1] | max response [2] 1.11% and 2.57% | outcome [3]

O=C1OC(=O)c2cc([N+](=O)[O-])ccc21
inactive: Potency [1] | max response [2] -0.914% | outcome [3]

Cc1cc(C)cc([N+](=O)[O-])c1
inactive: Potency [1] | max response [2] 1.37% | outcome [3]

CCCCCCCCC
inactive: Potency [1] | max response [2] 3.91% | outcome [3]

C1CCC2OC2C1 (centres undefined)
inactive: Potency [1] | max response [2] -4.14% | outcome [3]

Cc1cccc2cccnc12
inactive: Potency [1] | max response [2] -0.272% | outcome [3]

C=CCOC(=O)COCCC(C)C
inactive: Potency [1] | max response [2] -3.06% | outcome [3]

CCOC(C)(C)C
inactive: Potency [1] | max response [2] -4.12% | outcome [3]

NC=O
inactive: Potency [1] | max response [2] -1.14% | outcome [3]

CC(CCl)OC(C)CCl (centres undefined)
inactive: Potency [1] | max response [2] 2.99% | outcome [3]

— PubChem BioAssay (NCATS)
